“And” between values parts separate entries of the source, which are not always exact repeats. Equal values may be shown once. This is part of a sample that, as a whole, favours compounds with a hit. Of some 83,000 tested, about 20% had one in any assay.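 48-hour exposure, single concentration, 96-well plates; percent growth endpoint where 0 means no net growth. Active: below 10.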 The source made the active and inactive calls.
Columns and labels:
Experiment in all cases: NCI-60 one-dose screen, 48 h (100 = growth as untreated, 0 = no growth, -100 = all killed)
Conditions in all cases: 10 µM unless noted
NCI-H226 lung = system: NCI-H226 lung
NCI-H322M lung = system: NCI-H322M lung
HOP-62 NSCLC = system: HOP-62 NSCLC
NCI-H460 lung = system: NCI-H460 lung
HOP-92 NSCLC = system: HOP-92 NSCLC
NCI-H522 lung = system: NCI-H522 lung
786-0 renal = system: 786-0 renal
COLO 205 colon = system: COLO 205 colon
DU-145 prostate = system: DU-145 prostate
K-562 leukemia = system: K-562 leukemia
MALME-3M melanoma = system: MALME-3M melanoma
MDA-MB-231 breast = system: MDA-MB-231 breast
RXF 393 renal = system: RXF 393 renal
SF-268 CNS = system: SF-268 CNS
SF-295 CNS = system: SF-295 CNS
SF-539 CNS = system: SF-539 CNS
UACC-257 melanoma = system: UACC-257 melanoma
M14 melanoma = system: M14 melanoma
A549/ATCC NSCLC = system: A549/ATCC NSCLC

COc1ccc(/C=C/C(=O)O)cc1OC
growth (NCI-H226 lung): 102% (inactive) and 107% (inactive) | growth (NCI-H322M lung): 101% (inactive) and 115% (inactive) | growth (HOP-62 NSCLC): 104% (inactive) and 105% (inactive) | growth (NCI-H460 lung): 103% (inactive) | growth (HOP-92 NSCLC): 89% (inactive) and 97.1% (inactive) | growth (NCI-H522 lung): 102% (inactive) and 84% (inactive) | growth (786-0 renal): 102% (inactive) and 105% (inactive) | growth (COLO 205 colon): 104% (inactive) and 115% (inactive) | growth (DU-145 prostate): 108% (inactive) and 111% (inactive) | growth (K-562 leukemia): 96.7% (inactive) and 105% (inactive) | growth (MALME-3M melanoma): 103% (inactive) and 122% (inactive) | growth (MDA-MB-231 breast): 100% (inactive) and 108% (inactive) | growth (RXF 393 renal): 107% (inactive) and 111% (inactive) | growth (SF-268 CNS): 108% (inactive) and 99.3% (inactive) | growth (SF-295 CNS): 107% (inactive) and 105% (inactive) | growth (SF-539 CNS): 102% (inactive) and 105% (inactive) | growth (UACC-257 melanoma): 104% (inactive) and 102% (inactive)

CCOC(=O)CN1CCC(C(=O)OCC)CC1
growth (NCI-H226 lung): 107% (inactive) | growth (NCI-H322M lung): 124% (inactive) | growth (HOP-62 NSCLC): 98.9% (inactive) | growth (NCI-H460 lung): 108% (inactive) | growth (HOP-92 NSCLC): 92.3% (inactive) | growth (NCI-H522 lung): 96.1% (inactive) | growth (786-0 renal): 109% (inactive) | growth (COLO 205 colon): 112% (inactive) | growth (DU-145 prostate): 118% (inactive) | growth (K-562 leukemia): 118% (inactive) | growth (MALME-3M melanoma): 111% (inactive) | growth (MDA-MB-231 breast): 103% (inactive) | growth (RXF 393 renal): 127% (inactive) | growth (SF-268 CNS): 113% (inactive) | growth (SF-295 CNS): 119% (inactive) | growth (SF-539 CNS): 117% (inactive) | growth (UACC-257 melanoma): 110% (inactive) | growth (M14 melanoma): 105% (inactive)

COc1ccc(C(=O)C(O)c2ccc(OC)cc2)cc1 (centres undefined)
growth (NCI-H226 lung): 92.5% (inactive) and 96.2% (inactive) | growth (NCI-H322M lung): 96.6% (inactive) and 102% (inactive) | growth (HOP-62 NSCLC): 109% (inactive) and 108% (inactive) | growth (NCI-H460 lung): 104% (inactive) and 105% (inactive) | growth (HOP-92 NSCLC): 96.2% (inactive) | growth (NCI-H522 lung): 102% (inactive) | growth (A549/ATCC NSCLC): 109% (inactive) and 103% (inactive) | growth (786-0 renal): 103% (inactive) | growth (COLO 205 colon): 110% (inactive) and 108% (inactive) | growth (DU-145 prostate): 110% (inactive) and 103% (inactive) | growth (K-562 leukemia): 101% (inactive) and 103% (inactive) | growth (MALME-3M melanoma): 92.2% (inactive) and 103% (inactive) | growth (MDA-MB-231 breast): 104% (inactive) and 112% (inactive) | growth (RXF 393 renal): 125% (inactive) and 103% (inactive) | growth (SF-268 CNS): 103% (inactive) and 101% (inactive) | growth (SF-295 CNS): 104% (inactive) and 107% (inactive) | growth (SF-539 CNS): 105% (inactive) and 103% (inactive) | growth (UACC-257 melanoma): 104% (inactive) and 101% (inactive) | growth (M14 melanoma): 101% (inactive) and 99.9% (inactive)

C=CCN1C(=O)c2ccccc2C1=O
growth (NCI-H226 lung): 101% (inactive) | growth (NCI-H322M lung): 102% (inactive) | growth (HOP-62 NSCLC): 104% (inactive) | growth (NCI-H460 lung): 101% (inactive) | growth (HOP-92 NSCLC): 80.9% (inactive) | growth (NCI-H522 lung): 86% (inactive) | growth (A549/ATCC NSCLC): 100% (inactive) | growth (786-0 renal): 103% (inactive) | growth (COLO 205 colon): 98.4% (inactive) | growth (DU-145 prostate): 107% (inactive) | growth (K-562 leukemia): 106% (inactive) | growth (MALME-3M melanoma): 120% (inactive) | growth (MDA-MB-231 breast): 106% (inactive) | growth (RXF 393 renal): 104% (inactive) | growth (SF-268 CNS): 106% (inactive) | growth (SF-295 CNS): 109% (inactive) | growth (SF-539 CNS): 95.3% (inactive) | growth (UACC-257 melanoma): 102% (inactive) | growth (M14 melanoma): 99.9% (inactive)

CCN(CC)Cc1cc2[nH]c3c4ccc(Cl)cc4ncc3c2cc1OC
growth (NCI-H226 lung): 84.1% (inactive) and 93.4% (inactive) | growth (NCI-H322M lung): 93.2% (inactive) and 87.2% (inactive) | growth (HOP-62 NSCLC): 80.7% (inactive) and 87.9% (inactive) | growth (NCI-H460 lung): 0.598% (active) and 14% (inactive) | growth (HOP-92 NSCLC): 60.6% (inactive) and 78% (inactive) | growth (NCI-H522 lung): 244% (inactive) and 12.6% (inactive) | growth (A549/ATCC NSCLC): 19.6% (inactive) and 44.1% (inactive) | growth (786-0 renal): 81% (inactive) and 86.3% (inactive) | growth (COLO 205 colon): -16.9% (active) and 1.13% (active) | growth (DU-145 prostate): 10.7% (inactive) | growth (K-562 leukemia): -45.5% (active) | growth (MALME-3M melanoma): 77.2% (inactive) and 107% (inactive) | growth (MDA-MB-231 breast): -4.73% (active) and 16.6% (inactive) | growth (RXF 393 renal): -43.2% (active) and -29.8% (active) | growth (SF-268 CNS): 22.9% (inactive) and 89.1% (inactive) | growth (SF-295 CNS): 102% (inactive) and 90.9% (inactive) | growth (SF-539 CNS): -73.3% (active) and -71.9% (active) | growth (UACC-257 melanoma): 94.5% (inactive) and 104% (inactive) | growth (M14 melanoma): -49.3% (active) and -42.6% (active)

Cc1cnc(N)s1
growth (NCI-H226 lung): 90.6% (inactive) | growth (NCI-H322M lung): 99.6% (inactive) | growth (HOP-62 NSCLC): 78.3% (inactive) | growth (NCI-H460 lung): 105% (inactive) | growth (HOP-92 NSCLC): 91.3% (inactive) | growth (NCI-H522 lung): 77.9% (inactive) | growth (A549/ATCC NSCLC): 69% (inactive) | growth (786-0 renal): 106% (inactive) | growth (COLO 205 colon): 102% (inactive) | growth (DU-145 prostate): 106% (inactive) | growth (K-562 leukemia): 92.9% (inactive) | growth (MALME-3M melanoma): 98.1% (inactive) | growth (MDA-MB-231 breast): 91.6% (inactive) | growth (RXF 393 renal): 105% (inactive) | growth (SF-268 CNS): 93.8% (inactive) | growth (SF-295 CNS): 98.3% (inactive) | growth (SF-539 CNS): 103% (inactive) | growth (UACC-257 melanoma): 84.4% (inactive)

CCC/C(=N/NC(N)=O)c1ccco1
growth (NCI-H226 lung): 96.1% (inactive) | growth (NCI-H322M lung): 96.5% (inactive) | growth (HOP-62 NSCLC): 79.7% (inactive) | growth (NCI-H460 lung): 104% (inactive) | growth (HOP-92 NSCLC): 82.7% (inactive) | growth (NCI-H522 lung): 76.3% (inactive) | growth (A549/ATCC NSCLC): 93.4% (inactive) | growth (786-0 renal): 89.7% (inactive) | growth (COLO 205 colon): 107% (inactive) | growth (DU-145 prostate): 109% (inactive) | growth (K-562 leukemia): 104% (inactive) | growth (MALME-3M melanoma): 83.8% (inactive) | growth (MDA-MB-231 breast): 100% (inactive) | growth (RXF 393 renal): 105% (inactive) | growth (SF-268 CNS): 102% (inactive) | growth (SF-295 CNS): 98.4% (inactive) | growth (SF-539 CNS): 93% (inactive) | growth (UACC-257 melanoma): 98.6% (inactive) | growth (M14 melanoma): 97.6% (inactive)

From PubChem BioAssay (NCI)
